Screening data as filed in PubChem.
The list is not random: actives were taken first. Their share in the collection is about 2.9%.
EBNA-1 inhibitor: EBNA-1 DNA-binding inhibitors, primary screen, biochemical, fluorescence polarization. inhibition, % at 14.8 µM. 300,000 compounds, 0.34% hits; in the data active means inhibition above about 28%
PAFAH1B3 inh: PAFAH1B3 enzyme inhibitors, primary screen, biochemical, fluorescence polarization, human; recombinant PAFAH1B3, FP-rhodamine probe; inhibition, % at 3.39 µM; 340,000 compounds, 0.28% hits;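 active means inhibition above the screen-wide average of all tested compounds plus 3 SD, cut at about 25% in these data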;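 further: 0% = enzyme with DMSO only and 100% = wells lacking PAFAH1B3 protein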
PAFAH2 inh: PAFAH2 enzyme inhibitors, primary screen, biochemical, fluorescence polarization, human | 340,000 compounds, 0.99% hits | recombinant PAFAH2, FP-rhodamine activity probe | AID 492956, 2010 | inhibition, % at 3.39 µM;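 active means inhibition above the mean over all tested compounds plus 3 SD, cut at about 30% in these data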;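 further: inhibitors block probe labeling of enzyme so polarization drops; 0% = enzyme with DMSO and 100% = wells lacking PAFAH2 protein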
rCAG binder: binders of r(CAG) RNA repeats, primary screen, biochemical, fluorescence. r(CAG) RNA repeat, TO-PRO-1 dye displacement fluorescence. AID 651821, 2012. inhibition, % at 3 µM. 370,000 compounds, 1.3% hits;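 active means inhibition above the plate cutoff, the mean of all test compounds on that plate plus 3 SD, cut at about 35% in these data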;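 further: 0% = DMSO alone and 100% = 100 µM mitoxantrone as full dye displacement; higher means more dye released from RNA so lower well fluorescence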
ZTA DNA inh: blocks Epstein-Barr virus ZTA, an EBNA-1 counter-screen | P03206 | ZTA-DNA binding, fluorescence polarization | inhibition, % at 11 µM | 320,000 compounds, 0.15% hits | AID 2234; in the data active means inhibition above about 33%
Target sequence (P03206 whole entry, looked up): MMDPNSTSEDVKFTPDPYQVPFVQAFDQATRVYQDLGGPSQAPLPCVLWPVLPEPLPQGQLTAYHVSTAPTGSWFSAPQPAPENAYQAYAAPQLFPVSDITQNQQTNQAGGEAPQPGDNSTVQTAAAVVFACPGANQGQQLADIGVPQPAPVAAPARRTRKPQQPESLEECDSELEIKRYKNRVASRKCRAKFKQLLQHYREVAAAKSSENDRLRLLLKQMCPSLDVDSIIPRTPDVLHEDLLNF
PAFAH1B2 inh: PAFAH1B2 enzyme inhibitors, primary screen, biochemical, fluorescence polarization, human | inhibition, % at 3.39 µM | Platelet-activating factor acetylhydrolase IB subunit alpha2 (Homo sapiens), P68402 | 340,000 compounds, 1.2% hits | recombinant PAFAH1B2, FP-rhodamine activity probe;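 active means inhibition above the mean of all tested compounds plus 3 SD, cut at about 24% in these data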;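 further: 0% = enzyme with DMSO and 100% = wells lacking PAFAH1B2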
Target sequence (P68402 whole entry, looked up): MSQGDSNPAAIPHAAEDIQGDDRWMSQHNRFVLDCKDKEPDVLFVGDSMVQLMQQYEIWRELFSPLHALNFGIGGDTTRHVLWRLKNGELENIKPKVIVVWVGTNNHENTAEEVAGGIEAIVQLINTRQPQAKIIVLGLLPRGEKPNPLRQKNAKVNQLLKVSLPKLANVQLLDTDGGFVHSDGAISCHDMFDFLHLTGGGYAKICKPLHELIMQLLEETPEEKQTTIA
PAFAH2 confirm: PAFAH2 enzyme inhibitors, confirmation, biochemical, fluorescence polarization, human. shares compounds with PAFAH2 inh. recombinant PAFAH2, FP-rhodamine activity probe. inhibition, % at 3.39 µM. 2,300 compounds, 65% hits. AID 493030, 2011;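 active means mean inhibition over three repeats above a set limit taken from the earlier primary screen, cut at about 30% in these data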;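 further: inhibitor blocks binding of rhodamine activity probe so polarization falls; 0% = enzyme with DMSO and 100% = wells lacking PAFAH2 protein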
Active calls of the source: *; · = not tested or not shown.

SMILES | EBNA-1 inhibitor | PAFAH1B3 inh | PAFAH2 inh | rCAG binder | ZTA DNA inh | PAFAH1B2 inh | PAFAH2 confirm
CCCCNC(=O)COC(=O)c1ccc(N(C)C)cc1 | -4.8 | 8.4 | 76.2* | -6.4 | -6.2 | -1.0 | 76.3*
C[C@@H]1ON(C)[C@H]2C[C@H]3c4[nH]c5c(-c6ccc7c(c6)OCO7)cccc5c4CCN3C(=O)[C@@H]12 | · | · | · | 5.7 | · | · | ·
COc1cccc(C(=O)OCn2nnc3ccccc3c2=O)c1 | -4.9 | 8.9 | 36.8* | -4.9 | -0.3 | 7.5 | 21.5
O=C(COC(=O)C1=COCCO1)Nc1ccccc1 | -4.6 | 1.2 | 79.1* | -6.2 | -4.9 | 4.0 | 68.5*
Cc1cc(=O)oc2c3c(cc(OCC(=O)Nc4ccc(CCO)cc4)c12)OC(C)(C)CC3 | -3.2 | 8.0 | 8.9 | -0.7 | -9.8 | 4.0 | ·
COCCNC(=O)COC(=O)c1ccc(OCC(=O)Nc2ccccc2OC)c(OC)c1 | 1.2 | 11.9 | 32.2* | -3.9 | 3.3 | 2.7 | 19.4
COc1cc(OC)cc(-c2nnc(Nc3nc4c(F)cccc4s3)o2)c1 | 7.6 | 13.4 | 35.8* | 25.0 | 8.3 | 11.2 | 30.9*
CC(=O)NC1=NN(c2ccccc2)C(=O)C1 | -7.6 | 2.7 | 5.3 | 0.5 | 11.4 | 0.5 | ·
S=c1nc2ccccc2c2nc(-c3ccccc3)[nH]n12 | 2.6 | 3.7 | 7.7 | 15.2 | 4.3 | 8.7 | ·
Cc1c(NC(=O)CS(=O)(=O)c2ccccc2)c(=O)n(-c2ccccc2)n1C | 3.0 | 4.8 | 5.2 | -0.5 | 10.5 | 4.0 | ·
CCOC(=O)C1CCN(C(=O)COC(=O)/C=C/c2ccc([N+](=O)[O-])cc2)CC1 | · | 4.2 | 11.0 | 1.4 | · | 3.1 | ·
CCN(CC)c1ccc(C=Nn2c(-c3cc(C)[nH]n3)n[nH]c2=S)cc1 | · | · | · | 11.9 | · | · | ·
CC(C)CN(C(=O)COC(=O)CCSc1ccc(Cl)cc1)c1c(N)n(Cc2ccccc2)c(=O)[nH]c1=O | · | · | · | 2.4 | · | · | ·
C=CCn1c(SCC(=O)c2ccc(O)c(O)c2)nnc1-c1ccccc1OC | -6.5 | 13.1 | 21.7 | 13.1 | -3.2 | 7.1 | ·
O=C(COC(=O)C1=COCCO1)Nc1ccc([N+](=O)[O-])cc1C(F)(F)F | · | 6.0 | 32.0* | 3.5 | 1.4 | 4.1 | 18.9
Nn1c(-c2ccco2)n[nH]c1=S | 1.0 | 5.9 | -1.6 | -0.1 | -4.2 | -2.8 | ·
CCOC1=C/C(=C/c2c(N)n3oc(C)cc3nc2=O)C=CC1=O | 2.7 | · | · | · | -13.1 | · | ·
CCCCCCCOC(=O)c1ccc(OC(=O)c2cccnc2)cc1 | 6.8 | 6.1 | 47.2* | -3.5 | 8.8 | 15.5 | 31.9*
CC1CCCCC1NC(=O)COC(=O)c1cccn1C (stereo not drawn) | · | 0.2 | 85.5* | -0.2 | -4.1 | 0.1 | 67.8*
O=C(OCc1nc2ccccc2c(=O)[nH]1)c1cccs1 | -5.6 | 1.2 | 42.0* | -4.8 | 0.9 | -5.5 | 29.2
O=C(c1cc2c(s1)CCCCC2)N1CCN(c2ncccn2)CC1 | 3.7 | 2.3 | 6.4 | 1.0 | 1.5 | 4.6 | ·
COc1ccc(C(=O)OCn2nnc3ccccc3c2=O)cc1OC | -8.8 | 4.8 | 36.4* | -1.5 | -9.2 | -5.2 | 45.9*
CC12CCC(C(=O)N(CSC(=S)N/N=C\c3ccccc3O)C1=O)C2(C)C (stereo not drawn) | -2.1 | 4.9 | 38.5* | 30.1 | 2.3 | 11.0 | 25.0
CSc1ncccc1C(=O)OCC(=O)NC1CCCCC1 | · | -5.8 | 38.0* | 1.6 | 5.7 | -3.6 | 36.5*
O=C(COC(=O)c1ccccc1O)Nc1ncc(Cl)cc1Cl | 11.1 | -0.4 | 32.6* | 9.7 | 16.5 | 5.5 | 20.4
Cc1c(Cl)cccc1N=C1SCCN1C(=O)CN1C(=O)NC2(CCCC2)C1=O | 9.0 | 4.8 | 30.4* | -2.0 | 5.2 | 7.4 | 18.1
CC1CCN(c2ccc(C(=O)O)cc2NS(=O)(=O)c2ccc(Cl)s2)CC1 | · | · | · | 28.9 | · | · | ·
